# Laboratory results as given in PubChem BioAssay.
# Activity calls are given as the source filed them. Unless noted, no rule for the calls is given here.
# What was measured:
# [1] = test system: Wnt5a (protein binding on small-molecule microarray); assay: Wnt5a binders on small-molecule microarray, primary screen, biophysical, 635/667 nm fluorescence (AID 1142); conditions: 635 nm fluorescence, higher = more signal;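 also: fluorescence read at 667 nm with signal to noise per printed feature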
# [2] = cell viability in Huh7 cells, primary screen, cytotoxicity control for HCV replication inhibitor project, CellTiter-Glo luminescence, basal, 48 h (AID 1143); conditions: Huh7 HCV replicon, higher = more signal, called active from +8 up or from −8 down;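 also: Huh7 hepatoma cells carrying a hepatitis C replication reporter with no stimulus; test concentration not given here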
# [3] = P. aeruginosa biofilm formation inhibitors, primary screen, PAO1 strain, BacTiter-Glo luminescence, LB-PBS (AID 1144); conditions: 12 h, higher = more signal
# [4] = CREB reporter modulators without forskolin, primary screen, cell-based, PC12, CRE-LacZ reporter, unstimulated (AID 1145); conditions: no forskolin, luminescence, 4.5 h, higher = more signal, called active from +8 up or from −8 down
# [5] = CREB reporter modulators under forskolin, primary screen, cell-based, PC12, CRE-LacZ reporter, forskolin-stimulated (AID 1146); conditions: luminescence, 4.5 h, higher = more signal, called active from +8 up or from −8 down;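 also: PC12 cells with 6xCRE LacZ reporter stimulated by forskolin 10 µM; beta-galactosidase reporter signal reflecting CREB driven transcription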
# [6] = molecular target: Streptavidin (Streptomyces avidinii) (UniProt P22629); assay: streptavidin binders on small-molecule microarray, primary screen, artefact control for SMM compound annotation, biophysical, 635/667 nm fluorescence (AID 1147); conditions: streptavidin binding, higher = more signal;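 also: signal reflects streptavidin binding to arrayed compounds as a control protein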
# [7] = small-molecule binders of probe aInhba, primary screen, biochemical, small-molecule microarray, 635/667 nm fluorescence (AID 1148); conditions: higher = more signal;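 also: score merges 667nm spot fluorescence with signal-to-noise for antibody binding to printed compounds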
# Torsin-1A (Homo sapiens) [8] = molecular target: Torsin-1A (Homo sapiens) (UniProt O14656); assay: torsin A binders from cell lysate, primary screen, small-molecule microarray, wild-type, 635/667 nm (AID 1149); conditions: COS7 hTOR1A-WT lysate, 635 nm fluorescence, higher = more signal
# Torsin-1A (Homo sapiens) [9] = molecular target: Torsin-1A (Homo sapiens) (UniProt O14656); assay: small-molecule binders of mutant TOR1A in lysate, primary screen, cell lysate, small-molecule microarray, COS7 lysate, 635/667 nm fluorescence (AID 1150); conditions: COS7 hTOR1A mutant lysate, 635 nm fluorescence, higher = more signal;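 also: score pools 667 nm emission and signal to noise measuring lysate protein binding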
# [10] = test system: Sonic hedgehog protein (Shh); assay: small-molecule binders of Shh protein, primary screen, biochemical, small-molecule microarray, 635/667 nm fluorescence (AID 1151); conditions: small-molecule microarray binding, 635 nm fluorescence; higher = more signal;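 also: Shh protein binding to compounds spotted on small-molecule microarray slides; score combines spot fluorescence intensity with signal-to-noise across triplicate slides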
# Sequence of Torsin-1A (Homo sapiens) (O14656 whole entry, looked up): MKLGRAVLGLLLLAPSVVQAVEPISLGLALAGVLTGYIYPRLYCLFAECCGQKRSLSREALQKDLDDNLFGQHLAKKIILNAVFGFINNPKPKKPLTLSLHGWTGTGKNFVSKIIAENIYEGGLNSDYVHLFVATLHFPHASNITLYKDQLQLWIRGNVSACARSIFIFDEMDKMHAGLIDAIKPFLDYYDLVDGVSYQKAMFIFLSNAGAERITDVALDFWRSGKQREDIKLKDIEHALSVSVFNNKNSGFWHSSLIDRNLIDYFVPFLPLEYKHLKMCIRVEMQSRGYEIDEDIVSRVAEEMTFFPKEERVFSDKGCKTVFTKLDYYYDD
# Sequence of Streptavidin (Streptomyces avidinii) (P22629 whole entry, looked up): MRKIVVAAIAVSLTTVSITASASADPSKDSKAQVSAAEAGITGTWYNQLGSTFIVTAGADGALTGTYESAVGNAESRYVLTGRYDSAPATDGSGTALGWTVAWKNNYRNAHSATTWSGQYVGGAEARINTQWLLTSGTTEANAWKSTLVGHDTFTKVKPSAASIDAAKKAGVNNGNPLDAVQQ
SMILES,composite z-score [1],z-score [2],z-score [3],z-score [4],z-score [5],composite z-score [6],composite z-score [7],composite z-score (Torsin-1A (Homo sapiens) [8]),composite z-score (Torsin-1A (Homo sapiens) [9]),composite z-score [10]
Cc1cccc(/C=C/C=O)c1,-0.0267,0.585 (inactive),0.16 (inactive),0.0924 (inactive),-0.0647 (inactive),1.04,-0.0963,-0.782,-0.295,0.0638
Cc1ccc(F)cc1S(=O)(=O)N[C@@H]1CCN(Cc2ccc(C(F)(F)F)cc2)C1,-0.192,-4.39 (inactive),1.2 (inactive),3.48 (inactive),0.777 (inactive),-0.381,-0.208,-0.181,0.319,0.451
COCCCNC(=O)[C@@]1(Sc2ccc(C)cc2)CC(=O)N(Cc2ccccc2)[C@@H]1c1ccc(CO)cc1,-0.114,0.101 (inactive),-0.578 (inactive),-0.438 (inactive),0.579 (inactive),-0.82,-0.0193,0.366,-0.607,-0.168
O=C1C2C=CC(C(O)C3CC=CCC3)N(n3cnnc3)C2C(=O)N1Cc1ccccc1 (stereo not given),-0.149,0.227 (inactive),0.356 (inactive),0.332 (inactive),0.705 (inactive),0.0704,-0.128,0.187,-0.0519,-0.183
CCCC[C@@H]1C[C@H]1[C@@H](NC(=O)c1ccccc1)c1ccc(-c2ccccc2)cc1,-0.0558,-4.35 (inactive),0.257 (inactive),0.0075 (inactive),0.31 (inactive),0.301,-0.0736,-0.256,-0.0118,-1.11
CC(c1ccccc1)C(O)C1C=CC2C(=O)N(Cc3ccccc3)C(=O)C2N1n1cnnc1 (stereo not given),0.0618,-0.0357 (inactive),0.144 (inactive),-0.172 (inactive),0.945 (inactive),0.705,-0.145,0.327,0.358,-0.506
O=C1C[C@@](C(=O)O)(c2ccc([N+](=O)[O-])cc2)[C@@H](c2ccc(CO)cc2I)N1C1CCCCC1,0.45,-4.77 (inactive),-2.27 (inactive),-0.619 (inactive),-0.598 (inactive),0.988,0.0905,-0.757,0.206,-0.196
COc1ccc([Si](C)(C)[C@H]2[C@H](CCO)O[C@@]3(C(=O)N(Cc4ccccc4)c4ccc(N5C(=O)COc6ccccc65)cc43)[C@@H]2C)cc1,0.19,-6.69 (inactive),-0.539 (inactive),-0.258 (inactive),-0.81 (inactive),0.0375,0.189,-0.503,0.105,1.92
CC[C@@H]1C=C(C(=O)O)[C@H](c2ccc(C(C)C)cc2)N1S(=O)(=O)c1ccc(C)cc1,0.764,-0.822 (inactive),0.448 (inactive),-0.0137 (inactive),-0.0578 (inactive),0.939,0.432,0.145,1.22,0.34
COc1c(C)cc(-c2cc3c(c(-c4ccccc4)n2)[Si](C(C)C)(C(C)C)O[C@H]3c2ccccc2)cc1C,-0.0797,0.393 (inactive),-0.0188 (inactive),-0.244 (inactive),-0.0226 (inactive),-0.0096,-0.119,-0.381,-0.22,0.618
COc1ccc([Si](C)(C)[C@@H]2[C@@H](CCn3cc([C@H](O)c4ccccc4)nn3)O[C@]3(C(=O)N(C)c4ccccc43)[C@H]2C)cc1,0.0302,-3.85 (inactive),0.317 (inactive),1.72 (inactive),-1.26 (inactive),-0.0794,-0.0465,-0.507,-0.0593,-0.103
C=CCN1C(=O)[C@]2(COC(c3ccc(OCCCO)cc3)=N2)Cc2ccccc21,0.258,-3.34 (inactive),-1.18 (inactive),1.8 (inactive),-1.3 (inactive),-0.554,0.167,0.689,0.277,0.169
C=CC[C@@]1(C(N)=O)N=C(c2ccc(OCCCO)cc2)O[C@@H]1c1ccccc1N=[N+]=[N-],0.373,-0.656 (inactive),-0.0376 (inactive),0.614 (inactive),-1.89 (inactive),0.496,0.195,1.02,0.705,0.821
CN(C)CCCCCCNC(=O)[C@@H]1C[C@@H]2C(=O)N[C@@H](Cc3ccccc3)C(=O)N2[C@@H]1c1cccc(OCCO)c1,0.154,0.59 (inactive),0.0305 (inactive),-0.122 (inactive),-1.29 (inactive),0.0978,-0.0209,1.15,0.885,1.28
[N-]=[N+]=NCc1ccccc1C[C@]1(C(=O)N2CCOCC2)N=C(c2ccc(OCCCO)cc2)O[C@H]1c1ccccc1,0.258,-5.35 (inactive),-0.764 (inactive),0.391 (inactive),-1.5 (inactive),0.981,0.0091,0.0039,0.348,-0.147
[N-]=[N+]=NCc1ccccc1C[C@]1(C(N)=O)N=C(c2ccc(OCCCO)cc2)O[C@H]1c1ccccc1N=[N+]=[N-],0.451,-1.84 (inactive),-0.43 (inactive),-0.254 (inactive),0.248 (inactive),0.978,0.0906,0.0331,0.652,-0.413
COC(=O)[C@@]1(Cc2ccc(F)cc2)[C@H]2c3cc(C(=O)N(C)C)n(CCc4c[nH]c5ccc(OC)cc45)c3C[C@H]2CN1C(=O)c1ccccc1,0.325,-3.84 (inactive),1.41 (inactive),1.54 (inactive),0.883 (inactive),1.18,0.351,1.03,1.31,-1.11
Cc1ccc(N2C(=O)c3ccccc3[C@@H](C(=O)NC(C)C)[C@@H]2c2ccc(CO)cc2)nc1,0.635,-2.73 (inactive),-1.83 (inactive),0.351 (inactive),0.807 (inactive),-0.896,-0.104,-1.73,2.08,-0.473
CCOC(=O)C=Cc1cccc(OC)c1O,-0.811,-4.11 (inactive),1.91 (inactive),0.182 (inactive),-0.791 (inactive),-0.432,-0.13,-0.146,0.141,-0.8
C[N+](C)(C)CCCCNC(=O)[C@H]1C[C@H]2C(=O)N3CCC[C@H]3C(=O)N2[C@H]1c1ccc(O)cc1,0.554,-0.102 (inactive),0.014 (inactive),-0.821 (inactive),-0.512 (inactive),0.319,-0.164,1.84,1.66,1.86
O=C1c2ccccc2[C@](Cc2ccccc2I)(C(=O)O)[C@H](c2ccc(CO)cc2)N1Cc1ccccc1C(F)(F)F,-0.186,-1.17 (inactive),-0.99 (inactive),-0.295 (inactive),0.748 (inactive),0.477,-0.024,-0.242,-0.203,-0.489
